From PubChem BioAssay (NCATS)
Values joined by “and” are separate entries in the source; they are usually repeats but may differ in a detail not shown here. Identical values can stand only once. Results filed as inconclusive are left out. Active and inactive are the calls of the source. Calls come from the whole dose curve; as a rule, active = well fitted inhibition curve with a large enough effect; inconclusive = small, poorly fitted or top-dose-only effect; inactive = flat fitted curve, though single readings scatter. Where a SMILES comes first, the peptide text is derived from it.
% is set by controls: 0 for no effect and ±100 for the full control effect.

Each compound was assayed on CRL-7250 (assay: Cytotoxic Profiling of Annotated Libraries Using Quantitative High-Throughput Screening (AID 1296008; note: nearly all actives have a fitted effect of over 60% in size)). Conditions: Five cell lines viability, CellTiter-Glo ATP luminescence, 48-72 h; max response: hits give low values.
Procedure, shortened: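 Cells exposed to compounds for 48 or 72 hr at 37 degrees Celsius. Viability read as ATP-coupled luminescence with CellTiter-Glo after 10 min at room temperature.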
`CON(C)C(=O)N1N=C(c2cc(F)ccc2F)S[C@@]1(CCCN)c1ccccc1` was tested, and the max response was -53.9% (inactive) and -40.4% (inactive). With `C[C@@H]1O[C@@H](O[C@H]2[C@H](O[C@H]3CO[C@@H](O[C@H]4CC[C@@]5(C)C(CC[C@]6(C)C5CC[C@]57OC[C@@]8(CC[C@](C)(CO)CC85)[C@H](O)C[C@]76C)C4(C)C)[C@H](O[C@@H]4O[C@H](CO)[C@@H](O)[C@H](O)[C@H]4O)[C@H]3O)O[C@H](CO)[C@@H](O)[C@@H]2O)[C@H](O)[C@H](O)[C@H]1O` (stereo partly drawn) the max response was -17.3% (inactive). With `C[C@@H]1C[C@H](O)/C=C/[C@H](O)[C@@H](O)CC(=O)O1` the max response was 2.61% (inactive). For `CCOC(=O)c1ccc(N(C)c2csc(-c3ccccc3)n2)cc1`, the max response was 4.84% (inactive). `NC(=O)[C@H]1CCCCc2c1[nH]c1ccc(Cl)cc21` was tested, and the outcome was “inactive”. In the case of `CO[C@@H]1COCC[C@@H]1N[C@@H]1CC[C@@](C(=O)N2CCc3ncc(C(F)(F)F)cc3C2)(C(C)C)C1`, the outcome is reported as “inactive”. In the case of `CC(=O)OC1C(O)CC(O[C@@H]2O[C@H](CO)[C@@H](O)[C@H](O)[C@H]2O)C2CCC3C(=O)OC(c4ccoc4)CC3(C)C21` (stereo partly drawn), the max response is reported as -4.25% (inactive). `COC(=O)C1C(c2ccc(O)cc2)C(C(=O)OC)C1c1ccc(O)cc1` (stereo not drawn) was tested, and the max response was -3.45% (inactive). In the case of `C[C@@H](O)[C@H](N)C(=O)N1CCC[C@H]1C(=O)N1CCC[C@H]1C(=O)N[C@H](C(N)=O)[C@@H](C)O` (H-TPPT-NH2), the outcome is reported as “inactive”. `CCC[C@@H]1C[C@@H](C(=O)N[C@@H]([C@H]2O[C@H](SC)[C@H](OP(=O)(O)O)[C@@H](O)[C@H]2O)[C@H](C)Cl)N(C)C1` was tested, and the max response was -7.94% (inactive). With `C=C1CC2C3(C)C(O)CC(=O)C(C)(C)C3C(OC(C)=O)C(OC(C)=O)C2(C)C2C(=O)OC(C)(C(=O)OC)C(=O)C12C` (stereo not drawn) the outcome was “inactive”. With `COC(=O)C1(Cc2ccc(O)cc2)OC(=O)C(OC)=C1c1ccc(O)cc1` (stereo not drawn) the max response was -4.87% (inactive). `COc1cc(C(O)C(CO)Oc2ccc(CCCO[C@@H]3O[C@@H](C)[C@H](O)[C@@H](O)[C@H]3O)cc2OC)ccc1O` (stereo partly drawn) was tested, and the outcome was “inactive”. `CC1(C)CC[C@]2(C(=O)O[C@@H]3O[C@H](CO)[C@@H](O)[C@H](O)[C@H]3O)CC[C@]3(C)C(=CCC4[C@@]5(C)C[C@@H](O)[C@H](O)C(CO)(CO)C5CC[C@]43C)C2[C@@H]1O` (stereo partly drawn) was tested, and the max response was 3.1% (inactive). For `CC(C)C1=CC2=CCC3[C@](C)(CCC[C@@]3(C)C(=O)O)C2CC1O` (stereo partly drawn), the max response was -2.15% (inactive). For `COc1cc(C2Oc3c(O)cc(CCCO)cc3C2CO)ccc1O[C@H]1O[C@H](C)[C@@H](O)[C@H](O)[C@@H]1O` (stereo partly drawn), the max response was 0.29% (inactive). For `COC(=O)C1=CO[C@@H](O[C@@H]2O[C@H](CO)[C@@H](O)[C@H](O)[C@H]2O)[C@@H]2[C@@H](C)[C@@H](O)C[C@H]12`, the max response was -3.5% (inactive). In the case of `COC(=O)C1=COC(OC2OC(CO)C(O)C(O)C2O)C2C1CC(OC(=O)C(O)CC(=O)O)C2C` (stereo not drawn), the max response is reported as -2.72% (inactive). In the case of `CCC[C@@H]1C[C@@H](C(=O)N[C@@H]([C@H]2O[C@H](SC)[C@H](O)[C@@H](O)[C@@H]2O)[C@@H](C)O)N(C)C1`, the outcome is reported as “inactive”. For `COc1c(C)c2c(c(O)c1C/C=C(\C)CC/C=C(\C)CCC(=O)O)C(=O)OC2`, the max response was -4.04% (inactive). In the case of `O=C1C[C@@H](c2ccc(O)cc2)Oc2cc(O)ccc21`, the max response is reported as -9.15% (inactive). In the case of `CC1(C)CCC(C)(C)c2cc3c(cc21)Sc1ccccc1N=C3c1ccc(C(=O)O)cc1`, the outcome is reported as “inactive”. With `CC(=O)OC(CSC1CCC(=O)OC(C)CCC(=O)C1)C(=O)O` (stereo not drawn) the max response was -6.05% (inactive). In the case of `CCOc1ccc(-c2ccc(Cn3c(CC(C)(C)C(=O)O)c(SC(C)(C)C)c4cc(OCc5ccc(C)cn5)ccc43)cc2)cn1`, the max response is reported as -21.1% (inactive) and -6.16% (inactive). For `C=C1[C@@H]2CC[C@@]3(C)[C@H](c4ccoc4)OC(=O)C[C@]13O[C@H]1CC(=O)C(C)(C)[C@H](CC(=O)OC)[C@]12C`, the max response was -0.448% (inactive). `Cn1c(=O)c2nc(/C=C/c3cccc(Cl)c3)n(C)c2n(C)c1=O` was tested, and the outcome was “inactive”. With `CC(C)NC[C@H](O)COc1ccc(CCOCC2CC2)cc1` the max response was -3.5% (inactive). In the case of `COc1cc(C(C)=O)ccc1O[C@@H]1O[C@H](CO[C@@H]2O[C@@H](C)[C@H](O)[C@@H](O)[C@H]2O)[C@@H](O)[C@H](O)[C@H]1O`, the max response is reported as -2.17% (inactive).
